In the library only some 3.5% were active in any assay of this set; here they are far more common.
GPR151 activ – activators of human GPR151, primary screen, cell-based, PathHunter beta-arrestin, luminescence; G-protein coupled receptor 151 (Homo sapiens), Q8TDV0; PathHunter beta-arrestin GPR151 cells; activation, % at 11.2 µM; 650,000 compounds, 1% hits; AID 1508602, 2020; in the data active means activation above about 4.9%;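 further: 0% = median of compound wells and 100% = cells with positive control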
MITF primary – MITF inhibitors, primary screen, biochemical, AlphaScreen, human; AID 1259374, 2018; 650,000 compounds, 0.91% hits; inhibition, % at 2.6 µM; AlphaScreen MITF homodimerization, bead proximity signal; in the data active means inhibition above about 50%;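 further: 0% = vehicle wells with protein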
Target sequence (O75030 whole entry, looked up): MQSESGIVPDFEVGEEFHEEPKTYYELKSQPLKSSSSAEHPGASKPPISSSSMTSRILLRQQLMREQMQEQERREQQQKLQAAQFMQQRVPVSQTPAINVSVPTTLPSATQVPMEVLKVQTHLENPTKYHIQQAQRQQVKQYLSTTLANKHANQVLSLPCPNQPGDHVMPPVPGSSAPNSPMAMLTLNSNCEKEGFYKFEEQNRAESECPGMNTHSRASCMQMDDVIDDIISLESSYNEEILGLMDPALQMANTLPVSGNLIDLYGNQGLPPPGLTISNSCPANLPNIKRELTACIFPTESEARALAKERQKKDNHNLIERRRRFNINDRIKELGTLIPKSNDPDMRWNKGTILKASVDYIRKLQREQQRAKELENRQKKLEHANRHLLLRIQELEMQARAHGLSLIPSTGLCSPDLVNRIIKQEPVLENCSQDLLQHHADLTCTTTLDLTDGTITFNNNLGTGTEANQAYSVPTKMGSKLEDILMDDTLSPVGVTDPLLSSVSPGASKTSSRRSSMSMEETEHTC
TEAD-YAP block – TEAD-YAP interaction inhibition, primary screen, TEAD-YAP interaction inhibitor project, luminescence, HEK-TIYL cells; inhibition, % at 9.12 µM; 640,000 compounds, 1.4% hits; TEAD-Gal4/YAP UAS-luciferase luminescence; in the data active means inhibition above about 32%;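 further: 0% = median of test compound wells and 100% = reference inhibitor wells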
FBW7 act – FBW7 E3 ligase activators, primary screen, biochemical, AlphaScreen, human. normalized activity (activation), % at 26.1 µM. 650,000 compounds, 0.13% hits. F-box/WD repeat-containing protein 7 (Homo sapiens), Q969H0. AlphaScreen FBW7–phospho-cyclin E peptide binding, activator screen; in the data active means normalized activity above about 1.9%;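 further: purified mutant Fbw7 with reduced substrate affinity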
GPR151 confirm – GPR151 activators, triplicate retest, confirmation, cell-based, PathHunter beta-arrestin, luminescence; shares compounds with GPR151 activ; GPR151 PathHunter beta-arrestin cells, 90 min; % of EA-reagent control over plate median; activation, % at 11.2 µM; 6,700 tested, under 10 active; AID 1508609, 2020;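 active means mean percent activation across replicates above the confirmation screen cutoff of 4.91%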
GPR119 counter – GPR119 activators in beta-arrestin cells, counter-screen for GPR151 activator project, cell-based, PathHunter beta-arrestin, luminescence, triplicate; 90 min; 0 = compound-well median, 100 = enzyme-acceptor control; shares compounds with GPR151 activ; AID 1508611, 2020; 6,700 compounds, 0.3% hits; activation, % at 11.2 µM;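 active means mean percent activation in the counterscreen above 29.09%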;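 further: counterscreen on off-target GPR119 to flag nonselective hits from the GPR151 activator screen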
An asterisk follows results filed as active; . = no result shown; ! = repeats disagree.

SMILES	GPR151 activ	MITF primary	TEAD-YAP block	FBW7 act	GPR151 confirm	GPR119 counter
CN(C)CCCN(CCCN(C)C)Cc1ccc(Cl)cc1	0	37	-8	0	.	.
CCCC(=O)Nc1ccccc1NC(=O)Cc1ccc(OC)cc1	5.4*	16	0	0	0	-12
CCOC(=O)CN(c1ccccc1Cl)S(=O)(=O)c1ccc(F)cc1	23*	-2	7	0	0	5
CC1(C)CC(=O)C(C=Nc2ccc(NC3=C(C#N)C(=O)CC(C)(C)C3)cc2)=C(O)C1	7.1*	16	-1	0	1	-2
CCOc1ccccc1OCCN[C@H](C)Cc1ccc(OC)c(S(N)(=O)=O)c1	6.8*	-16	-2	0	0	0
COCc1c(C#N)c(Cl)nc(C)c1[N+](=O)[O-]	-2	-5	4	0	.	.
Cc1cc(C(=O)Nc2cc(Cl)ccc2O)on1	10*	6	-29	0	0	12
Cc1ccc(S(=O)(=O)NCCCOC(C)C)cc1	5.0*	3	11	0	0	-1
O=C1CCC(CCC(=O)N2CCC[C@H]2CO)(Cc2ccc(Cl)cc2)N1 (stereo partly drawn)	0	6	6	0	.	.
COc1cccc(C2c3c(oc4ccccc4c3=O)C(=O)N2CCO)c1 (stereo not drawn)	8.0*	11	7	0	0	-8
Cn1c(=O)c2c(-c3ccccc3)n(/N=C/c3ccccc3O)cc2n(C)c1=O	1	1	-14	0	.	.
O=C(NC1CCCCC1)[C@H]1C=CCN1C(=O)C1CC1	7.4*	-26	1	0	0	1
CC1CCCC(NCc2c(C(=O)O)n(Cc3ccccc3F)c3ccccc23)C1C (stereo not drawn)	13*	3	2	0	-1	-10
CCN(CC)C(=S)SCc1cn2c(C)cccc2n1	-1	5	-21	0	.	.
CCCNC(=O)CSc1nc(C(C)(C)C)nc2ccccc12	1	9	-4	0	.	.
CCN(CC)c1nc(NCc2cccnc2)nc(N2CCN(c3ccccn3)CC2)n1	6.0*	7	-1	0	-1	-14
Cc1ccc2[nH]c3c(c2c1)CCNC31CCN(C(=O)N[C@@H](C)c2ccccc2)CC1	1	16	-16	0	.	.
COc1cccc(/C=N/N(CCC#N)C2=NS(=O)(=O)c3ccccc32)c1O	10*	9	-1	0	1	-7
CCS(=O)(=O)N1CCC(c2[nH]ncc2-c2cc(C)no2)CC1	5.9*	20	-5	0	1	9
O=[N+]([O-])c1cccc(S(=O)(=O)N2CCc3ccccc3C2)c1	1	0	1	0	.	.
COc1ccc(OC)c(CNc2ncc(-c3ccc(Br)cc3)n2C)c1	0	35	3	0	.	.
CCC(Sc1nc2cc3c(cc2c(=O)n1CCCCCC(=O)NCc1ccc(OC)cc1)OCO3)C(=O)NCc1ccco1 (stereo not drawn)	5.0*	0	0	0	-1	-3
CS(=O)(=O)c1ccc2nc(NC(=O)/C=C/c3ccccc3Cl)sc2c1	0	7	1	0	.	.
COc1cc(C=O)ccc1OCC(=O)Nc1ccccc1C(=O)c1ccccc1	5.8*	15	-1	0	0	1
O=C(O)Cc1cc2c(cc1Br)OCCO2	0	11	-8	0	.	.
SMILES	GPR151 activ	MITF primary	TEAD-YAP block	FBW7 act	GPR151 confirm	GPR119 counter
O=C(NCc1cccc(C(F)(F)F)c1)c1cccc(-c2cccs2)c1	-1	30	5	0	.	.
COc1cccc(CNCc2ccncc2)c1	-1	2	6	0	.	.
O=C(COc1ccc(Cl)cc1)NNC(=O)c1cnccn1	-1	-2	5	0	.	.
O=C1c2cccc3c([N+](=O)[O-])ccc(c23)C(=O)N1CCc1ccccc1	6.9*	14	4	0	0	1
O=c1[nH]cnc2c1[nH]c1ccccc12	8.7*	9	19	0	-1	7
O=C(Nc1cccc(C(=O)N2CCN(c3ccc(F)cc3)CC2)c1)c1ccccc1	5.6*	-5	2	1	1	0
CCN(c1ccccc1)S(=O)(=O)c1ccc(NC(=O)Nc2ccccc2)cc1	0	3	18	0	.	.
CCOC(=O)C1C(=O)C=C(c2ccc(C)cc2)CC1c1ccccc1OCC (stereo not drawn)	5.3*	15	3	0	0	0
O=C(O)/C=C\C(=O)Nc1ccc([N+](=O)[O-])cc1	8.1*	-4	-2	0	0	-1
CC(=O)C1=C(C)N(Cc2ccccc2)C(=O)N[C@H]1c1cccc(F)c1	6.9*	27	.	0	0	8
O=C(NC1CCN(Cc2ccccc2)CC1)C1CC(O)CN1C(=O)Nc1ccccc1 (stereo not drawn)	0	-4	-12	0	.	.
COc1ccc(-c2c[n+]3c(n2-c2c(C)n(C)n(-c4ccccc4)c2=O)CCCCC3)cc1	0	-1	4	0	.	.
N#Cc1ccc(CSc2nnc(-c3cccc(C(N)=S)c3)o2)cc1	0	-12	2	0	.	.
COc1ccc(Cl)cc1NC(=O)CSc1nc2c(c(=O)n1-c1ccccc1OC)SCC2	0	8	10	0	.	.
CCOC(=O)c1c(NC(=O)COc2ccc3c(c2)OCO3)sc2c1CCCC2	5.4*	-13	4	0	0	10
Cc1nc2c(C(=O)O)cnn2c(C)c1Cc1ccc(Cl)cc1	5.8*	6	7	0	1	8
CCC1CCc2c(sc3nc(SCc4ccc(OC)cc4)n(-c4ccccc4)c(=O)c23)C1 (stereo not drawn)	0	-9	3	0	.	.
CCOc1cc(CC(=O)N[C@@H](CC(C)C)c2ccccc2N2CCCCC2)ccc1C(=O)O	7.1*!	-4	5	0	0	12
CCOC(=O)C1CCN(C(=O)C(C)(C)Oc2ccc(Cl)cc2)CC1	5.7*	-1	-2	0	0	7
O=C(Nc1cc(Oc2ccc(F)cc2)cc(Oc2ccc(F)cc2)c1)c1cc2nc(-c3cccs3)cc(C(F)(F)F)n2n1	0	4	1	1	.	.

Assay outcomes (PubChem BioAssay)
